DT40 TDP1 no CPT: qHTS for Inhibitors of human tyrosyl-DNA phosphodiesterase 1 (TDP1): qHTS in cells in absence of CPT. DT40 Tdp1-/- hTDP1 cells, no CPT, ATP luminescence, 48 h. Potency, µM (series often up to 46.2 µM), for inactives: top-dose activity change, negative = growth inhibition, hits mostly inhibitors. 15% of 420,000 active. AID 686978, 2013; note: potency is the fitted concentration of half-maximal effect; nearly all actives have a fitted effect of over 55% in size
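Chicken DT40 Tdp1-/- cells stably complemented with human TDP1 were seeded at 400 cells/well with DMSO in place of 20 nM camptothecin. After compound pinning, cells grew at least 48 hr at 37 °C; viability read by CellTiter-Glo luminescence.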
HT1080-NT tox: kills 2HG-producing HT-1080-NT fibrosarcoma cells; HT-1080-NT fibrosarcoma viability, CellTiter-Glo ATP luminescence, 48 h; Potency, µM (titrated, usually from 46.1 µM), inactives show at the highest dose activity, negative = less viability, hits mostly cytotoxic; 1.6% of 360,000 active;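 note: NT is the 2HG producing partner of a matched IDH1 knockdown line; potency is the fitted concentration of half-maximal effect; 0% = DMSO-treated cells and -100% = media-only wells without cells; nearly all actives have a fitted effect of over 55% in size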
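Luminescent CellTiter-Glo readout after 48 hours of compound exposure at 37 degrees C defined viability of HT-1080-NT cells. Activity was normalized to DMSO wells and cell-free media wells; concentration-response curves were fitted and assigned curve classes.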
HT1080 IDH1KD tx: kills HT-1080 cells with IDH1 knockdown | AID 686971 | 2% of 360,000 active | Potency, µM (top dose mostly 46.1 µM), for inactives: at the highest dose activity, negative = toxicity, actives largely listed as cytotoxic | HT-1080 IDH1 knockdown viability, ATP luminescence, 48 h;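 note: potency is the fitted concentration of half-maximal effect; 0% = DMSO wells and -100% = cell-free medium wells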
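IDH1KD HT-1080 cells, 750/well, RPMI + 5% FBS; compound pinned after 2 h settling; 48 h, 37 °C; CellTiter-Glo luminescence; % activity normalised to DMSO and no-cell wells; curves fitted, classed by r2 and efficacy.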
IL-1B inflam inh: inflammasome signaling inhibition, IL-1 beta readout. THP-1 LPS/ATP IL-1B secretion, AlphaLISA, 16 h; hits give low values. activity change, % at 57.5 µM. 4.7% of 360,000 active. AID 743279; in the data active = activity change below about -50%; inconclusive = mostly about -30% to -49%
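Secreted IL-1B measured by AlphaLISA bead assay after 16 h compound exposure of THP-1 cells; compounds (final up to 57.5 uM) added 1 h before LPS (250 ng/mL) and ATP (1.25 mM) stimulation; lower signal means less secretion.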
TDP1 cell CPT: growth inhibition of DT40 Tdp1-/-;hTDP1 cells with camptothecin (screen for TDP1 inhibitors) | chicken DT40 Tdp1-/-;hTDP1 cells + 20 nM CPT, ATP luminescence, 48 h | Potency, µM (top dose mostly 46.2 µM), for inactives: top-dose activity change, negative = growth inhibition, actives largely listed as inhibitors | 12% of 420,000 active | AID 686979; note: potency is the fitted concentration of half-maximal effect; nearly all actives have a fitted effect of over 55% in size
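Chicken DT40 Tdp1-/- cells complemented with human TDP1, 400 cells/well, exposed to compounds plus 20 nM camptothecin for at least 48 h at 37 C; viability read as ATP content by CellTiter-Glo luminescence.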
The depositor's hits bear a star; ? = inconclusive; . = no result shown; ! = not confirmed by another sample; [ ] = remark or other dose. The list is not random: actives were taken first. Their share in the collection is about 19%. Unless noted, calls come from the whole dose curve; as a rule, active = well fitted curve in the direction sought with a large enough effect; inconclusive = small, poorly fitted or top-dose-only effect, or another doubt; inactive = no such curve, though single readings can be large; an effect the other way counts as inactive or inconclusive. Unless noted, % is set by controls: 0 for no effect and ±100 for the full control effect.

SMILES | DT40 TDP1 no CPT | HT1080-NT tox | HT1080 IDH1KD tx | IL-1B inflam inh | TDP1 cell CPT
COc1cc(OC)cc(C(=O)N2CCN(c3ccccc3F)CC2)c1 | ? | -24% | -19% | 29 | -9%
COc1cc(C(=O)OCCCN2CCCN(CCCOC(=O)c3cc(OC)c(OC)c(OC)c3)CC2)cc(OC)c1OC | 24µM* | ? | ? | -22 | 17µM*!
O=C(O)c1ccccc1C(=O)Nc1ccc(S(=O)(=O)NC2CCCCC2)cc1 | -4% | 8% | 10% | 17 | -6%
CCOC(=O)c1c(-c2ccccc2)oc2ccc(OCC(O)CN(C)C)cc12 (centres undefined) | 23µM* | 26µM* | 15µM* | -65* | ?
COc1ccccc1N(CC(O)CN1CCC(C)CC1)S(=O)(=O)c1ccccc1 (centres undefined) | -26% | 16% | 4% | -15 | ?
CC(CC(=O)Nc1ccc2c(c1)c(=O)n(C)n2-c1cccs1)c1ccccc1 (centres undefined) | 12µM* | ? | 4.1µM* | 28 | 13µM*
Cc1cc(NC(=O)Cn2nc(-c3cccs3)ccc2=O)cc(C)c1Br | 29µM* | 26% | 1% | ? | 29µM*
CCOC(=O)C1CCCN(C2=C(NS(=O)(=O)c3ccc(Br)cc3)C(=O)c3ccccc3C2=O)C1 (centres undefined) | 16µM* | ? | -16% | 9 | 18µM*
Cc1cc(NC(=O)CCc2nc3cccnc3n2Cc2cccs2)ccc1Br | 21µM* | . | . | . | 16µM*
Cc1ccc(CN2COc3c(Cl)cc4c(-c5ccccc5)cc(=O)oc4c3C2)cc1 | -20% | . | . | . | -22%
N#Cc1ccc(/C=C/C(=O)c2ccco2)cc1 | 10µM* | -3% | -5% | -29 | 9.2µM*
COc1cccc(CNc2nnnn2C)c1OC | -1% | 2% | -7% | 10 | -16%
COc1ccc(-c2cc([C@H]3[C@H]4C=CC[C@@H](C)[C@@H]4C(=O)N3Cc3ccccc3)ccc2F)cc1OC | 13µM* | -26% | -20% | -7 | 23µM*
O=C(NCc1ccc2c(c1)OCO2)c1nc(Cn2cc(Br)cn2)no1 | -15% | -1% | 1% | 3 | 1%
COc1ccc(C2CC3(CC(C)(C)NC(=O)N3)Oc3cc(O)ccc32)cc1 (centres undefined) | ? | 4% | 6% | 13 | ?
Cc1nnc(NC(=O)CSc2nc(C(C)C)nc3sc(C)c(C)c23)s1 | 8.2µM* | -7% | -8% | 53 | ?
COc1ccc(OC)c2c1sc(=NC(=O)C(C)(C)C)n2C | ? | 1% | 18% | 3 | 21µM*
Cc1cc(C(=O)CN2C(=O)NC(CCS(C)(=O)=O)C2=O)c(C)n1C1CC1 (centres undefined) | 5.8µM* | -8% | -1% | -10 | 18µM*
CCOCCCN(C(=O)c1snc(C(N)=O)c1N)C(C(=O)NC1CCCC1)c1ccc(OC)cc1 (centres undefined) | ? | 3% | 10% | -2 | -2%
CCOC(=O)/C(=C\c1ccc(N2CCC(c3ccccc3)=N2)cc1)C(C)=O | ? | 5% | 1% | ? | ?
O=C(c1ccc(Cl)c(S(=O)(=O)N2CCOCC2)c1)N1CCCCCC1 | -3% | 1% | 4% | 27 | -25%
CCc1ccc(NS(=O)(=O)c2ccc(-c3cc(C)no3)cc2)cc1 | 13µM* | . | . | . | 13µM*
CCCSC1=NC2(CCN(C(=O)NC3CCCCC3)CC2)N=C1c1ccccc1 | -20% | . | . | . | -1%
O=C(CCc1nnc2n(Cc3ccc(F)cc3)c(=O)c3ccccc3n12)N1CCN(c2ccccn2)CC1 | 21µM* | 14% | 14% | ? | ?
C=CCNc1nnnc2c1sc1nc(N3CCOCC3)c3c(c12)CCCC3 | 13µM* | 12% | 20% | -15 | 18%
SMILES | DT40 TDP1 no CPT | HT1080-NT tox | HT1080 IDH1KD tx | IL-1B inflam inh | TDP1 cell CPT
COc1ccc(Br)cc1CNC(=O)c1ccc2c(c1)nc1n2CCCCC1 | 16µM* | . | . | . | ?
CN(Cc1ccc(Cl)cc1Cl)C(=O)c1cccc(S(=O)(=O)NCc2ccccc2)c1 | ? | -2% | -6% | ? | ?
O=C(Nc1ccc2c(c1)CCCN2C(=O)c1cccs1)c1cccc(C(F)(F)F)c1 | 9.2µM* | . | . | . | 13µM*
CC(=O)Nc1cccc(-c2ccnc3c2CC(C)(C(=O)NCCC(F)(F)F)O3)c1 (centres undefined) | 4.1µM* | ? | ? | 80 | 3.7µM*
COc1ccc(NC(C)C(=O)Nc2cccc(S(=O)(=O)N3CCOCC3)c2)cc1OC (centres undefined) | 8.2µM* | -6% | -12% | ? | 9.2µM*
CC1CCN(S(=O)(=O)c2ccc(NC(=O)Cn3nnc(-c4ccccc4F)n3)cc2)CC1 | ? | 20µM* | ? | -27 | -29%
COc1ccc(CNC(=O)c2cccc(N3CCCS3(=O)=O)c2)cc1OC | 7.3µM* | . | . | . | 10µM*
COc1ccc(CC(=O)Nc2ccc3nc(Nc4ccc(OC)cc4)cc(C)c3c2)cc1 | 23µM* | . | . | . | ?
Cc1ccc(C(O)c2ncc(-c3ccccc3Cl)[nH]2)cc1 (centres undefined) | ? | 17% | 10% | 9 | -18%
NC1=NC[C@@H](CC2CCCCC2)N1CCc1cc(C(F)(F)F)cc(C(F)(F)F)c1 | 3.7µM* | -1% | ? | -109* | 3.3µM*
CCc1ccccc1N1CC(c2nc3ccccc3n2CCC2CCCCC2)CC1=O (centres undefined) | 5.2µM* | . | . | . | 5.8µM*
OC[C@@H]1CN(Cc2ccc(Cl)cc2)C[C@H](n2cnc3c(N4CCCC4)ncnc32)O1 | ? | -6% | 16% | 0 | ?
COC(=O)c1ccc2nc(-c3ccc(F)cc3)c(Cc3ccccc3OC)n2c1 | 18µM* | 13% | 9% | 24 | 21µM*
CCCC(=O)Nc1ccc(C(=O)n2nnc3ccccc32)cc1 | ? | 11% | 7% | 38 | ?
CSc1ccccc1C(=O)NCC1Cc2cccc(-c3ncccc3C)c2O1 (centres undefined) | -23% | . | . | . | -8%
CCCN1C(=O)C(O)(CC(=O)c2ccc3c(c2)OCCO3)c2ccccc21 (centres undefined) | ? | 3% | 2% | -1 | ?
COc1ccc(Nc2nc(N3CCCC3)c3ccccc3n2)cc1 | 3.3µM* | 2% | -15% | -101* | 2.6µM*
COc1ccccc1C(=O)NCC1(c2ccccc2)CCCC1 | ? | 15% | -4% | -77* | 16µM*
CCC(c1nnnn1Cc1ccc(OC)cc1)N(CCCO)Cc1cc2cc3c(cc2[nH]c1=O)OCO3 (centres undefined) | ? | -16% | -20% | -4 | ?
Cc1ccc(SCCN2CCC(O)CCC2=O)cc1 (centres undefined) | -4% | -2% | 6% | 11 | -3%
Cc1ccc(CNC(=O)c2ccc3c(c2)N(Cc2cccc(Cl)c2)C(=O)CS3)cc1 | 21µM* | . | . | . | ?

Source: PubChem
